Common to all, as to assay type: functional
Assay [1] has as its target Solute carrier family 2, facilitated glucose transporter member 1 (Homo sapiens) (UniProt P11166). In words: ST_JUDE_LEISH: Cytotoxicity at 2uM final concentration against transgenic Leishmania Mexicana promastigotes LmGLUT1 that are glucose transport deficient and complemented with the human glucose transporter GLUT1. Activity is measured by DNA content using SYBR green in vitro.

Assay [2] concerns the target Hexose transporter 1 (Plasmodium falciparum) (UniProt O97467). Put plainly: ST_JUDE_LEISH: Cytotoxicity at 2uM final concentration against transgenic Leishmania Mexicana promastigotes LmPfHT that are glucose transport deficient and complemented with the Plasmodium falciparum hexose transporter. Activity is measured by DNA content using SYBR green in vitro.
The target of assay [3] is Glucose transporter (Leishmania mexicana) (UniProt O61059). Put plainly: ST_JUDE_LEISH: Cytotoxicity at 2uM final concentration against transgenic Leishmania Mexicana promastigotes LmGT2 that are glucose transport deficient and complemented with the L. Mexicana glucose transporter 2. Activity is measured by DNA content using SYBR green in vitro.

Solute carrier family 2, facilitated glucose transporter member 1 (Homo sapiens), sequence (P11166 whole entry): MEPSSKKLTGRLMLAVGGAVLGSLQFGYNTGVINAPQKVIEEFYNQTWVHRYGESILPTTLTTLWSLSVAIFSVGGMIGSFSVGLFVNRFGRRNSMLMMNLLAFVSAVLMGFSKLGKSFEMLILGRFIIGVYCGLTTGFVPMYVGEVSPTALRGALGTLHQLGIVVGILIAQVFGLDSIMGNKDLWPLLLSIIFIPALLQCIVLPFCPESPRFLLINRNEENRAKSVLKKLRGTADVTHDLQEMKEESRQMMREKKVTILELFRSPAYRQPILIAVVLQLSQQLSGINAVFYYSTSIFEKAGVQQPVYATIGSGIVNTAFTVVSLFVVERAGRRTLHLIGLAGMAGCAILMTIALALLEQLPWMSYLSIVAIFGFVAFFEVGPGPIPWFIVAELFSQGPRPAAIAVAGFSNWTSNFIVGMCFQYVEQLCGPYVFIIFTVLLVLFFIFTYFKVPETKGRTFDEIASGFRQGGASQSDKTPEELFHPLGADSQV

For `CCN(CC)CCN(Cc1ccc(-c2ccc(C(F)(F)F)cc2)cc1)C(=O)Cn1c(CCc2ccc(F)c(F)c2)nc(=O)c2ccccc21`, the values for the inhibition in assay [1], in assay [2] and in assay [3] were 1.89%, 0.22% and 1.08%, respectively.

For `Cc1cc(O)c(CN2CCN(Cc3cccs3)CC2)cc1C(C)C`, the inhibition (commonly the drop in the measured response relative to a control, in per cent) was -0.44% in assay [1], 0.02% in assay [2] and 2.94% in assay [3].

For the compound `S=C(NCCCCCN1CCC(c2c[nH]c3ccccc23)CC1)Nc1cc(Cl)cc(Cl)c1`, the inhibition was 0.38% in assay [1], -0.55% in assay [2] and 0.49% in assay [3].

Take `O=C(Nc1ccc(Cl)cc1)Nc1ccc(-c2cccc(-c3nc4cc(F)ccc4[nH]3)c2)cc1`: the inhibition is 2.83% in assay [1], 4.68% in assay [2] and 3.09% in assay [3].

Take `CCCC(=O)c1cnc2c(I)cccc2c1Nc1ccccc1C`: the inhibition in assay [1] is 3.51%; in assay [2], 4.24%; in assay [3] it was 3.57%.

Consider `CCCCCCN(CCCCCC)CCCCNc1c2ccc(Cl)cc2nc2ccc(OC)cc12`, for which the inhibition in assay [1] was -3.87%; in assay [2], 0.39%; in assay [3], 0.56%.

As for `CCNc1cc(C(=O)N[C@@H](Cc2ccccc2)[C@H](O)CNC2(CC)CCCCC2)cc(N2CCCCS2(=O)=O)c1`, the inhibition in assay [1] is -0.15%; in assay [2], 0.61%; in assay [3], -2.89%.

For the compound `O=C(Cn1c(CCc2cccc(F)c2F)cc(=O)c2ccccc21)N(Cc1ccc(-c2ccc(C(F)(F)F)cc2)cc1)C1CCN(CCN2CCOCC2)CC1`, the inhibition in assay [1] worked out at 1.92%; in assay [2], 1.75%; in assay [3] it was 1.28%.

With `COc1ccc2nccc(NC(=O)N3CCC(NCc4cc5c(F)ccc(F)c5[nH]4)CC3)c2n1`, the inhibition came to 16.9% in assay [1], 19.2% in assay [2] and 22.6% in assay [3].

With `Cc1cc(Cl)c(S(=O)(=O)NC(C)(C)C)cc1OCC(=O)NC1CCCCC1`, the inhibition in assay [1] was -0.97%; in assay [2] it was 0.93%; in assay [3] it was 0.34%.

Turning to `O=C(CCc1ccccc1)NC(c1ccc(Cl)cc1)c1ccc2cccnc2c1O` (stereo not drawn), the values for the inhibition in assay [1], in assay [2] and in assay [3] were -0.41%, 1.91% and 3.42%, respectively.

Values taken from ChEMBL document CHEMBL3433997, “St. Jude Leishmania screening dataset” (2016).
